Columns and labels:
Conditions in all cases: concentration: 1 μM, replicates: in singlicate; n = 1
[1] = test system: BMPR1A
[2] = test system: BMPR1B
[3] = test system: BMPR2
[4] = test system: BMX
[5] = test system: BRAF
[6] = test system: T1, BRK
T1 construct: gene PTK6

[7] = test system: BRSK1
[8] = test system: BRSK2
[9] = test system: BTK
[10] = test system: BUB1
[11] = test system: CAMK1B
[12] = test system: CAMK1D
[13] = test system: CAMK1G
[14] = test system: CAMK1
[15] = test system: CAMK2A
[16] = test system: CAMK2B
[17] = test system: CAMK2D
[18] = test system: CAMK2G
[19] = test system: CAMK4
[20] = test system: CAMKK1
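Further: KINOMEscan kinase panel screen.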

Row | Structure (SMILES) | %Inh [1] [%] | %Inh [2] [%] | %Inh [3] [%] | %Inh [4] [%] | %Inh [5] [%] | %Inh [6] [%] | %Inh [7] [%] | %Inh [8] [%] | %Inh [9] [%] | %Inh [10] [%] | %Inh [11] [%] | %Inh [12] [%] | %Inh [13] [%] | %Inh [14] [%] | %Inh [15] [%] | %Inh [16] [%] | %Inh [17] [%] | %Inh [18] [%] | %Inh [19] [%] | %Inh [20] [%]
1 | C[C@@H]1CCCCN1c1cc(-c2ccc3c(N)n[nH]c3c2)nc(N)n1 [GSK2258759] | 0 | 0 | 0 | 12 | 0 | 11 | 0 | 0 | 0 | 0 | 0 | 15 | 0 | 9 | 0 | 0 | 1 | 28 | 0 | 8
2 | Cl.Oc1ccc(-c2nc(-c3ccccc3)[nH]c2-c2ccncc2)cc1 [SB-428218] | 0 | 0 | 20 | 0 | 60 | 26 | 0 | 0 | 21 | 93 | 24 | 0 | 2 | 2 | 0 | 0 | 9 | 29 | 0 | 18
3 | CS(=O)(=O)c1ccc(-c2c(-c3ncn[nH]3)sc(N3CCOCC3)c2C#N)cc1 | 17 | 4 | 12 | 0 | 12 | 0 | 100 | 32 | 0 | 29 | 25 | 16 | 11 | 13 | 14 | 30 | 6 | 11 | 18 | 19
4 | Fc1cc(Cl)ccc1Nc1ccnc2cc(-c3ccc(CN4CCCCC4)o3)ccc12 [GW560116] | 0 | 0 | 0 | 0 | 0 | 14 | 2 | 0 | 0 | 26 | 0 | 8 | 0 | 3 | 0 | 0 | 8 | 26 | 0 | 4
5 | CC(C)(C)c1ccc(C(=O)Nc2cn3cc(Cl)ccc3n2)cc1 | 0 | 3 | 0 | 0 | 9 | 0 | 0 | 0 | 0 | 0 | 0 | 0 | 0 | 0 | 3 | 0 | 3 | 11 | 6 | 95.8
6 | Fc1cccc(COc2nnc(-c3ccc4c(c3)CCO4)o2)c1 | 0 | 6 | 18 | 0 | 0 | 0 | 0 | 6 | 17 | 20 | 0 | 0 | 12 | 18 | 0 | 6 | 0 | 7 | 0 | 8
7 | COc1cc2nccc(Nc3ccc(NC(=O)c4ccc(C)cc4)c(O)c3)c2cc1OC.Cl [GW440132] | 1 | 0 | 0 | 22 | 0 | 36 | 0 | 3 | 32 | 31 | 0 | 20 | 6 | 15 | 0 | 0 | 17 | 35 | 0 | 0
8 | O=C(Nc1n[nH]c2nc(-c3nccs3)c(Br)cc12)C1CC1 [SB-742251] | 0 | 0 | 63 | 0 | 13 | 2 | 95.3 | 90 | 26 | 48 | 19 | 0 | 0 | 0 | 0 | 0 | 0 | 0 | 0 | 0
9 | COc1ccccc1CNC(=O)c1cc(C(=O)c2ccccc2C)c[nH]1 [GSK364507] | 4 | 0 | 7 | 8 | 0 | 12 | 0 | 95.2 | 0 | 33 | 7 | 0 | 0 | 9 | 0 | 0 | 0 | 12 | 0 | 7
10 | Cn1cncc1-c1ccc2ncnc(Nc3ccc(OCc4ccccc4)cc3)c2c1 [GW320571] | 17 | 0 | 0 | 28 | 3 | 15 | 0 | 0 | 0 | 26 | 11 | 23 | 16 | 23 | 0 | 0 | 9 | 10 | 23 | 0
11 | Nc1nc(-c2nccs2)c(-c2ccnc3ccccc23)s1 [GW693542] | 14 | 10 | 9 | 0 | 0 | 3 | 11 | 0 | 0 | 47 | 7 | 27 | 0 | 30 | 0 | 0 | 0 | 13 | 0 | 6
12 | Cc1c(Cn2ccn3c(=O)cc(N4CCOCC4)nc23)cccc1C(F)(F)F [GSK2289044] | 0 | 0 | 0 | 38 | 0 | 0 | 0 | 0 | 0 | 0 | 0 | 7 | 13 | 0 | 83 | 79 | 18 | 32 | 5 | 9
13 | O=C1NC(=O)C(N2CCc3ccccc32)=C1c1ccccc1Cl [SB-373598] | 0 | 8 | 100 | 29 | 1 | 24 | 12 | 9 | 0 | 16 | 41 | 65 | 0 | 67 | 20 | 0 | 18 | 22 | 10 | 4
14 | COc1cc2ncn(-c3cc(OCC4CCCO4)c(C(N)=O)s3)c2cc1OC (stereo not shown) [GSK204607] | 0 | 0 | 24 | 19 | 0 | 18 | 15 | 7 | 0 | 32 | 0 | 13 | 0 | 6 | 0 | 0 | 0 | 0 | 0 | 0
15 | CCn1c(-c2ccccn2)nc2cnccc21 [SB-736398] | 0 | 0 | 21 | 77 | 11 | 14 | 100 | 0 | 7 | 40 | 34 | 0 | 0 | 0 | 0 | 0 | 0 | 0 | 0 | 0
16 | Cc1cccc(-c2nc(Nc3cccc(C(N)=O)c3)c3ccccc3n2)n1 [GW876019] | 74 | 0 | 14 | 0 | 0 | 9 | 18 | 0 | 9 | 16 | 0 | 0 | 9 | 0 | 0 | 0 | 7 | 0 | 3 | 12
17 | Cc1csc(-c2nc(Nc3ccncc3)c3ccccc3n2)n1 [GW869640] | 6 | 42 | 36 | 14 | 10 | 8 | 0 | 15 | 0 | 72 | 9 | 0 | 14 | 5 | 10 | 2 | 17 | 25 | 0 | 26
18 | Clc1cc(Cl)cc(Nc2ccnc(Nc3cc(Cl)cc(Cl)c3)n2)c1 [GSK175726] | 0 | 0 | 5 | 26 | 0 | 21 | 0 | 0 | 0 | 10 | 3 | 10 | 0 | 7 | 4 | 0 | 0 | 8 | 0 | 10
19 | O=C(Nc1n[nH]c2nc(-c3nccs3)c(Br)cc12)C1CCCC1 [SB-742609] | 0 | 0 | 13 | 0 | 12 | 26 | 93 | 85 | 0 | 37 | 20 | 1 | 8 | 0 | 0 | 0 | 15 | 11 | 0 | 8
20 | O=C(Nc1n[nH]c2cc(-c3cccc(F)c3F)ccc12)C1CC1 [SB-733894] | 31 | 31 | 52 | 0 | 0 | 0 | 54 | 58 | 0 | 0 | 0 | 12 | 100 | 26 | 19 | 13 | 1 | 7 | 0 | 8

— publication PMC5540273 (PLoS ONE, 2017)
